SMILES strings stand for the structures. About 83,000 compounds went through this panel and 20% of them were active in at least one assay; those are over-represented in the sample as a whole.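 Results are percent growth after 48 hours of single-concentration exposure. 100 means growth as in untreated cells, lower positive values show inhibition; negative values down to -100 show cell death.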 Values without a mark were called inactive. Active and inactive are the calls of the source. The calls were made as follows: active = growth percent below 10; inactive = the rest.

Experimental findings from PubChem BioAssay (NCI) are described below.

Common to all, as to assay: NCI-60 one-dose screen, 48 h (100 = growth as untreated, 0 = no growth, -100 = all killed)
The subject of one assay is EKVX NSCLC. As to conditions: 10 µM.
Another assay has as its system SN12C renal. The conditions noted are these: 10 µM.
Another assay deals with UO-31 renal. As to conditions: 10 µM.
In a further assay the test system is TK-10 renal. As to conditions: 10 µM unless noted.
The test system of another assay is ACHN renal. As to conditions: 10 µM.
For another assay, the system named is CAKI-1 renal. The conditions noted are these: 10 µM.
The test system of another assay is A498 renal. The conditions noted are these: 10 µM.
The subject of a further assay is CCRF-CEM leukemia. As to conditions: 10 µM.
The subject of the next assay is SR leukemia. As to conditions: 10 µM.
The next assay deals with RPMI-8226 leukemia. The conditions noted are these: 10 µM.
The next assay has as its system OVCAR-8 ovarian. As to conditions: 10 µM.
Another assay deals with OVCAR-5 ovarian. As to conditions: 10 µM.
In the next assay the test system is OVCAR-4 ovarian. As to conditions: 10 µM.
For another assay, the system named is SK-OV-3 ovarian. As to conditions: 10 µM.
The next assay concerns IGROV1 ovarian. The conditions noted are these: 10 µM.
The next assay deals with OVCAR-3 ovarian. The conditions noted are these: 10 µM.
The next assay has as its system HS 578T breast. As to conditions: 10 µM.
A further assay has as its system NCI/ADR-RES ovarian. As to conditions: 10 µM.
The test system of a further assay is MOLT-4 leukemia. The conditions noted are these: 10 µM.

For `O=[N+]([O-])c1ccc(Cl)c(S(=O)(=O)O)c1`, the growth in the assay on EKVX NSCLC is 111%; in the assay with SN12C renal, 103%; in the assay with UO-31 renal, 89.3%; in the assay on TK-10 renal it was 136%; in the assay on ACHN renal, 101%; in the assay on CAKI-1 renal it was 106%. Moreover, the growth in the assay on A498 renal is 113%; in the assay on CCRF-CEM leukemia, 81.3%; with SR leukemia, 89.2%; in the assay on RPMI-8226 leukemia, 100%; in the assay with OVCAR-8 ovarian it was 104%; with OVCAR-5 ovarian it was 105%. In addition, the growth in the assay with OVCAR-4 ovarian is 111%; in the assay with SK-OV-3 ovarian, 110%; in the assay with IGROV1 ovarian, 123%; with OVCAR-3 ovarian it was 106%; with HS 578T breast, 104%; in the assay with NCI/ADR-RES ovarian, 108%.
With `NC(=S)CN1CCOCC1`, the growth in the assay on EKVX NSCLC was 112%; with SN12C renal it was 103%; in the assay with UO-31 renal, 88%; in the assay with TK-10 renal, 99.3%; in the assay on ACHN renal it was 103%; in the assay on CAKI-1 renal it was 95.6%. Further, the growth was 89.9% in the assay on A498 renal; -25.8% (active) with CCRF-CEM leukemia; 32.3% in the assay on MOLT-4 leukemia; 78.2% in the assay with SR leukemia; 93.7% in the assay with RPMI-8226 leukemia; 105% in the assay with OVCAR-8 ovarian. In addition, the growth in the assay with OVCAR-5 ovarian was 105%; with OVCAR-4 ovarian it was 121%; in the assay with SK-OV-3 ovarian it was 112%; with IGROV1 ovarian it was 102%; in the assay on OVCAR-3 ovarian it was 111%; with NCI/ADR-RES ovarian it was 105%.
Take `Cc1cccc(C(=O)N(C(C)C)C(C)C)c1`: the growth in the assay with EKVX NSCLC was 95%; in the assay with SN12C renal, 96.1%; in the assay with UO-31 renal it was 94.4%; in the assay with TK-10 renal, 87%; with ACHN renal, 101%; in the assay on CAKI-1 renal it was 96.4%. In addition, the growth is 71.9% in the assay with A498 renal; 90.7% in the assay on CCRF-CEM leukemia; 108% in the assay with MOLT-4 leukemia; 110% with SR leukemia; 93.1% with RPMI-8226 leukemia; 100% in the assay with OVCAR-8 ovarian. For the same molecule, the growth in the assay with OVCAR-5 ovarian is 98%; in the assay on SK-OV-3 ovarian, 92.4%; in the assay on IGROV1 ovarian, 103%; with OVCAR-3 ovarian it was 107%; with HS 578T breast, 90.6%; in the assay on NCI/ADR-RES ovarian, 102%.
For the molecule `Cc1nc2c(ccc3ccccc32)s1`, the growth with EKVX NSCLC is 110%; in the assay with SN12C renal, 107%; with UO-31 renal it was 96.9%; with TK-10 renal, 119%; with ACHN renal it was 111%; in the assay on CAKI-1 renal, 103%. For the same molecule, the growth is 85.7% with CCRF-CEM leukemia; 103% with MOLT-4 leukemia; 91.3% with SR leukemia; 100% in the assay on RPMI-8226 leukemia; 94.1% in the assay on OVCAR-8 ovarian; 102% in the assay on OVCAR-5 ovarian. The growth with OVCAR-4 ovarian was 108%; in the assay on SK-OV-3 ovarian it was 107%; with IGROV1 ovarian, 109%; in the assay with OVCAR-3 ovarian it was 121%; with HS 578T breast it was 106%; with NCI/ADR-RES ovarian, 108%.
As to `COC(=O)/C=C1\Sc2cc(F)ccc2NC1=O`, the growth was 88.2% with EKVX NSCLC; 116% in the assay on SN12C renal; 101% with UO-31 renal; 139% in the assay with TK-10 renal; 111% in the assay with ACHN renal; 60.9% with CAKI-1 renal. In addition, the growth is 126% with A498 renal; 87.9% in the assay on CCRF-CEM leukemia; 92.3% in the assay with MOLT-4 leukemia; 95.5% in the assay with SR leukemia; 92% in the assay with RPMI-8226 leukemia; 83.2% in the assay on OVCAR-5 ovarian. The growth was 102% in the assay on OVCAR-4 ovarian; 111% with SK-OV-3 ovarian; 102% in the assay on IGROV1 ovarian; 115% in the assay with OVCAR-3 ovarian; 121% with HS 578T breast; 101% in the assay with NCI/ADR-RES ovarian.
Turning to `CC1C(=O)c2ccccc2CC1C(=O)O` (stereo unspecified), the growth in the assay on EKVX NSCLC was 113%; in the assay with SN12C renal it was 112%; in the assay on UO-31 renal, 100%; in the assay with ACHN renal, 98.5%; in the assay with CAKI-1 renal it was 83.2%; with CCRF-CEM leukemia it was 99.1%. Also, the growth was 97.3% in the assay with MOLT-4 leukemia; 95.8% in the assay with SR leukemia; 110% in the assay with RPMI-8226 leukemia; 97% in the assay on OVCAR-8 ovarian; 103% with OVCAR-5 ovarian; 108% with OVCAR-4 ovarian. Also, the growth is 108% in the assay with SK-OV-3 ovarian; 100% in the assay with IGROV1 ovarian; 129% in the assay with OVCAR-3 ovarian; 119% in the assay with HS 578T breast; 102% in the assay with NCI/ADR-RES ovarian.
Consider `CCC(=O)Oc1ccc(OC)cc1`, for which the growth in the assay with EKVX NSCLC is 104%; with SN12C renal it was 101%; in the assay on UO-31 renal it was 80.9%; with TK-10 renal it was 84.4%; in the assay on ACHN renal, 101%; in the assay with CAKI-1 renal, 98.3%. The growth is 101% in the assay with A498 renal; 101% in the assay on CCRF-CEM leukemia; 92.5% with MOLT-4 leukemia; 92.6% with SR leukemia; 128% in the assay on RPMI-8226 leukemia; 108% with OVCAR-8 ovarian. The growth was 102% in the assay on OVCAR-5 ovarian; 114% in the assay with OVCAR-4 ovarian; 101% with SK-OV-3 ovarian; 93.1% in the assay on IGROV1 ovarian; 103% with OVCAR-3 ovarian; 106% with NCI/ADR-RES ovarian.
`CNS(=O)(=O)c1ccc(Cl)c(Cl)c1`: the growth was 99% in the assay with EKVX NSCLC; 92.7% in the assay with SN12C renal; 109% in the assay with UO-31 renal; 89.4% with TK-10 renal; 99.5% in the assay with ACHN renal; 104% with A498 renal. Besides, the growth with CCRF-CEM leukemia is 104%; in the assay on MOLT-4 leukemia it was 84.9%; in the assay with SR leukemia, 78.1%; in the assay with RPMI-8226 leukemia it was 136%; in the assay with OVCAR-8 ovarian, 99.2%; in the assay with OVCAR-5 ovarian, 98.5%. Further, the growth with SK-OV-3 ovarian is 105%; in the assay on IGROV1 ovarian, 114%; in the assay on OVCAR-3 ovarian, 123%; with HS 578T breast, 98.9%; in the assay with NCI/ADR-RES ovarian, 110%.
Regarding `CCOC(=O)C1=C(C)NC(=O)NC1c1cccs1` (stereo unspecified), the growth was 109% with EKVX NSCLC; 103% in the assay on SN12C renal; 87.7% in the assay with UO-31 renal; 108% with TK-10 renal; 113% in the assay on ACHN renal; 103% in the assay with CAKI-1 renal. Further, the growth in the assay with A498 renal was 125%; with CCRF-CEM leukemia it was 95.8%; with MOLT-4 leukemia it was 82.7%; with SR leukemia it was 76.5%; in the assay with RPMI-8226 leukemia, 99.8%; in the assay on OVCAR-8 ovarian, 94.1%. Further, the growth was 122% in the assay on OVCAR-5 ovarian; 117% with OVCAR-4 ovarian; 105% in the assay with SK-OV-3 ovarian; 113% in the assay on IGROV1 ovarian; 118% with OVCAR-3 ovarian; 99% in the assay with HS 578T breast. Moreover, the growth in the assay on NCI/ADR-RES ovarian was 111%.
